Experimental findings from the antibiotic and cytotoxicity screens of Wong et al. (2023) are described below.

In all, about 39,000 compounds went through this assay and about 3,300 (8.5%) were called active. The sample holds actives, similar compounds and a random draw of the others, so the mix is not that of the screen.

The assay concerns HepG2. In words: cytotoxicity call (relative viability < 0.9). Particulars: 10 µM.
Regarding `COc1ccc(S(=O)(=O)N(C)C[C@@H]2Oc3ncc(-c4ccncc4)cc3C(=O)N([C@H](C)CO)C[C@H]2C)cc1`, the cytotoxicity call is “inactive”.

For the compound `O=C(C[C@@H]1CC[C@H]2[C@@H](COC[C@@H](O)CN2C(=O)Nc2ccc(C(F)(F)F)cc2)O1)NCCc1ccncc1`, the cytotoxicity call is “inactive”. On to `CCS(=O)(=O)N1C[C@]2(CN(C2)C(=O)Nc2ccc(cc2)F)c2c(n(c3cc(ccc23)OC)C)[C@H]1CO`, for which the cytotoxicity call is “inactive”. The entry for `O=C(C[C@@H]1CC=CCC[C@@H](Cc2ccc(F)cc2)C(=O)OC[C@@H](Cc2c[nH]c3ccccc23)NC1=O)N[C@@H](CO)Cc1ccccc1` is “inactive”; for `C[C@H](CO)N1C[C@H](C)[C@@H](CN(C)C(=O)Cc2ccncc2)Oc2cc(C#CC3(O)CCCC3)ccc2S1(=O)=O` it is “inactive”; for `OC[C@@H]1O[C@H](O)[C@H](O)[C@H](O[C@@H]2O[C@H](CO)[C@H](O)[C@H](O[C@@H]3O[C@H](CO)[C@@H](O)[C@H](O)[C@@H]3O)[C@H]2O)[C@H]1O` it is “inactive”. The entry for `CC(C=CC=C(C)C=CC1=C(C)C(=O)CCC1(C)C)=CC=CC=C(C)C=CC=C(C)C=CC1=C(C)C(=O)CCC1(C)C` [CANTHAXANTHIN (euglenanone) ] is “inactive”; for `O=C(CN1CCOCC1)N[C@H]1CC[C@@H](CCNC(=O)C2CCCCC2)O[C@@H]1CO` it is “inactive”; for `C/C=C(/C)C(=O)O[C@H]1[C@@H](OC(C)=O)[C@@]2(CO)[C@@H](O)C[C@@]3(C)C(=CC[C@H]4[C@@]5(C)CC[C@@H](O[C@H]6O[C@H](C(=O)O)[C@@H](O[C@H]7O[C@@H](CO)[C@@H](O)[C@@H](O)[C@@H]7O)[C@@H](O)[C@@H]6O[C@H]6O[C@@H](CO)[C@@H](O)[C@@H](O)[C@@H]6O)[C@@](C)(CO)[C@@H]5CC[C@]43C)[C@@H]2CC1(C)C` it is “active”. The entry for `CCC1OC(=O)CC(O)C(C)C(OC2OC(C)C(O)C(N(C)C)C2O)C(CCN2CC(C)CC(C)C2)CC(C)C(=O)C=CC(C)=CC1COC1OC(C)C(O)C(OC)C1OC` (stereo not given) is “active”; for `CC(=O)N[C@H]1[C@H](O/N=[N+](\[O-])N2CCCC2)O[C@H](CO)[C@@H](O)[C@@H]1O` it is “inactive”; for `CCS(=O)(=O)N1CC[C@]2(CC1)CN(Cc1ccc3c(c1)OCO3)[C@@H](CO)c1[nH]c3cc(ccc3c12)OC` it is “inactive”. Regarding `CC(C)NC(=O)Nc1cccc2c1O[C@H](CN(C)Cc1ccc(C(=O)O)cc1)[C@H](C)CN([C@H](C)CO)C2=O`, the cytotoxicity call was “inactive”.

Regarding `C[C@H](CO)N1C[C@H](C)[C@H](CN(C)Cc2ccc(Cl)c(Cl)c2)Oc2ccc(NC(=O)Nc3ccc(F)cc3)cc2CC1=O`, the cytotoxicity call is “active”. Turning to `O=C(Nc1ccc2ccccc2c1)c1ccc(Cl)cc1Cl`, the cytotoxicity call was “inactive”.

In the case of `C[C@@H]1CN([C@H](C)CO)C(=O)Cc2cc(NC(=O)Nc3cccc4ccccc34)ccc2O[C@@H]1CN(C)Cc1ccc(C(=O)O)cc1`, the cytotoxicity call is “inactive”. The entry for `C[C@@H]1CN([C@@H](C)CO)C(=O)c2cc(NC(=O)Nc3ccc(C(F)(F)F)cc3)ccc2O[C@H]1CN(C)Cc1ccc(C(=O)Nc2ccccc2N)cc1` is “active”; for `Cc1ccc(S(=O)(=O)Nc2ccc3c(c2)C(=O)N([C@@H](C)CO)C[C@H](C)[C@H](CN(C)C(=O)Cc2ccccc2)OCCCC[C@@H](C)O3)cc1` it is “inactive”.

In the case of `COc1ccc(NC(=O)N(C)C[C@@H]2Oc3c(NC(=O)c4cc(C)nn4C)cccc3C(=O)N([C@@H](C)CO)C[C@@H]2C)cc1`, the cytotoxicity call was “inactive”. With `C[C@@H]1CN([C@H](C)CO)C(=O)c2c(c3ccccc3n2C)-c2ccccc2CO[C@@H]1CN(C)S(=O)(=O)c1ccc(Cl)cc1`, the cytotoxicity call was “inactive”. Consider `C[C@@H]1CCCCO[C@@H](CN(C)Cc2ccccc2)[C@@H](C)CN([C@@H](C)CO)C(=O)c2cc(NS(=O)(=O)c3ccccc3)ccc2O1`, for which the cytotoxicity call is “active”. The entry for `Clc1ccc(C(Cn2ccnc2)OCc2c(Cl)cccc2Cl)c(Cl)c1.O=[N+]([O-])O` (stereo not given) is “inactive”. The entry for `CCCNC(=O)N1C[C@H]2[C@@H](c3ccccc31)[C@H](CO)N2C(=O)CN1CCOCC1` is “inactive”. The entry for `N[C@@H](C(=O)O)[C@@H](O)[C@H](O)[C@H](O)CO` is “inactive”. Turning to `CCO[C@@H]1OC(C(=O)N2CCN(Cc3ccc4c(c3)OCO4)CC2)=C[C@H](c2ccc3c(c2)OCO3)[C@H]1CCCO`, the cytotoxicity call is “inactive”. The entry for `Cc1noc(C)c1S(=O)(=O)N(C)C[C@H]1Oc2c(NC(=O)c3cnccn3)cccc2C(=O)N([C@H](C)CO)C[C@H]1C` is “inactive”; for `Cc1ccccc1OCC(O)CO` (stereo not given) it is “active”; for `CC(C[N+](C)(C)C)OC(N)=O.[Cl-]` (stereo not given) it is “inactive”. The entry for `CCC(CC)c1nc(Nc2ccccc2)c2ccccc2n1` is “inactive”; for `C[C@@H]1CN([C@H](C)CO)C(=O)Cc2cc(NC(=O)Nc3ccc(C(F)(F)F)cc3)ccc2O[C@@H]1CN(C)Cc1ccc(C(=O)Nc2ccccc2N)cc1` it is “active”.

Regarding `CCNC(=O)N1CCN(CCO)CC1`, the cytotoxicity call is “inactive”. `C[C@H](CO)N1C[C@H](C)[C@H](CN(C)S(=O)(=O)c2cn(C)cn2)Oc2ccc(NC(=O)Cc3cn(C)c4ccccc34)cc2CC1=O`: the cytotoxicity call was “inactive”.

On to `COC(=O)[C@@]12CCC(C)(C)C[C@@H]1[C@@H]1C(=O)C=C3[C@]4(C)C=C(C#N)C(=O)C(C)(C)[C@H]4CC[C@]3(C)[C@@]1(C)CC2`, for which the cytotoxicity call was “active”. In the case of `C=CCOC(=O)[C@H]1[C@@H]2C(=O)O[C@@H](c3ccccc3)[C@@H](c3ccccc3)N2[C@@H](c2ccc(OCCOC(=O)[C@H]3C[C@H]4C(=O)N5CCC[C@H]5C(=O)N4[C@H]3c3ccc(O)cc3)cc2)[C@]12C(=O)Nc1ccc(I)cc12`, the cytotoxicity call is “inactive”. The entry for `CCOc1ccnc2c1c(=O)n(CC(N)=O)c(=O)n2C` is “inactive”; for `CC(C)C#Cc1cnc2c(c1)C(=O)N([C@@H](C)CO)C[C@H](C)[C@H](CN(C)S(=O)(=O)c1cn(C)cn1)O2` it is “inactive”; for `C[C@H](CO)N1C[C@H](C)[C@H](CN(C)C(=O)Nc2cccc(Cl)c2Cl)OCc2ccccc2-c2ccccc2C1=O` it is “inactive”.

In the case of `C[C@H](CO)N1C[C@H](C)[C@@H](CN(C)S(=O)(=O)c2cn(C)cn2)Oc2ccc(NC(=O)Cc3cn(C)c4ccccc34)cc2C1=O`, the cytotoxicity call was “inactive”. The entry for `C[C@H](CO)N1C[C@H](C)[C@@H](CN(C)Cc2ccc(C(=O)Nc3ccccc3N)cc2)Oc2c(NS(C)(=O)=O)cccc2C1=O` is “inactive”; for `C[C@@H]1CN([C@@H](C)CO)C(=O)c2cc(NS(=O)(=O)c3ccc(Cl)cc3)ccc2O[C@@H](C)CCCCO[C@H]1CN(C)Cc1ccccc1` it is “inactive”; for `CO[C@@H]1CN(C)C(=O)c2cc(NC(=O)C3CC3)ccc2OC[C@@H](C)N(C(=O)Cc2ccccn2)C[C@H]1C` it is “inactive”. Regarding `CC(C)(C)[S@@](=O)N1Cc2cc(C(=O)N3CCCCC3)nc(-c3cccc(C4=CCCC4)c3)c2[C@H]1CCO`, the cytotoxicity call was “inactive”. The entry for `CCS(=O)(=O)Nc1ccc2c(c1)C(=O)N(C)C[C@@H](OC)[C@@H](C)CN(Cc1ccccn1)[C@H](C)CO2` is “inactive”; for `COc1ccc(S(=O)(=O)N(C)C[C@@H]2Oc3ccc(NC(=O)C4CC4)cc3C(=O)N([C@@H](C)CO)C[C@@H]2C)cc1` it is “inactive”; for `O=C(C[C@H]1C[C@@H]2c3cc(NC(=O)NC4CCCC4)ccc3O[C@@H]2[C@@H](CO)O1)NCc1ccc(-c2ccccc2)cc1` it is “active”. For `COc1ccc(NC(=O)Nc2ccc3c(c2)CC(=O)N([C@H](C)CO)C[C@H](C)[C@H](CN(C)C(=O)Nc2ccc(C(F)(F)F)cc2)O3)cc1`, the cytotoxicity call is “inactive”. The entry for `CC(C)CC#Cc1ccc2c(c1)O[C@@H](CN(C)C(=O)Cc1ccncc1)[C@@H](C)CN([C@@H](C)CO)S2(=O)=O` is “inactive”; for `Cc1cccc(CO)n1` it is “inactive”.

As for `COCC(=O)N1[C@@H]2c3ccc(C4=CCCCC4)c(=O)n3C[C@@H]2[C@@H](CO)[C@@H]1C(=O)N1CCOCC1`, the cytotoxicity call is “inactive”. On to `C[C@H](CO)N1C[C@H](C)[C@H](CN(C)Cc2ccc(C(F)(F)F)cc2)Oc2ccc(NC(=O)Nc3ccccc3)cc2CC1=O`, for which the cytotoxicity call was “inactive”.

Consider `Cc1cc(C(=O)O)sc1[C@@H](N)C(=O)O`, for which the cytotoxicity call is “inactive”. The entry for `O=C(NC1(c2ccccc2)CC1)c1c(CN2CCC(N3CCCCC3)CC2)c(-c2cccc(C(F)(F)F)c2)nc2cc(Br)ccc12` is “active”; for `C[C@H]1CN([C@@H](C)CO)C(=O)c2cc(NC(=O)Nc3ccc(C(F)(F)F)cc3)ccc2O[C@@H]1CN(C)S(=O)(=O)c1ccc(F)cc1` it is “inactive”. For `CC[C@H](C)[C@H]1O[C@]2(CC[C@@H]1C)C[C@@H]1C[C@@H](C/C=C(\C)[C@@H](O[C@H]3C[C@H](OC)[C@@H](O[C@H]4C[C@H](OC)[C@@H](O)[C@H](C)O4)[C@H](C)O3)[C@@H](C)/C=C/C=C3\CO[C@@H]4[C@H](O)C(C)=C[C@@H](C(=O)O1)[C@]34O)O2`, the cytotoxicity call is “active”. The entry for `COC1=C2C[C@@H](C)C[C@H](OC)[C@H](O)[C@@H](C)/C=C(\C)[C@H](OC(N)=O)[C@@H](OC)/C=C/C=C(\C)C(=O)NC(=CC1=O)C2=O` is “active”; for `C[C@H]1CN([C@@H](C)CO)C(=O)c2cccc(NC(=O)c3nc4ccccc4s3)c2O[C@H]1CN(C)C(=O)Nc1cccc2ccccc12` it is “inactive”. Consider `O=C1C(NS(=O)(=O)c2ccc(Br)cc2)=C(c2ccc(OC(F)(F)F)cc2)C(=O)c2ccccc21`, for which the cytotoxicity call was “inactive”. The entry for `C[C@@H]1CN([C@@H](C)CO)C(=O)c2cc(NC(=O)Nc3cccc4ccccc34)ccc2O[C@H]1CN(C)Cc1ccncc1` is “inactive”; for `C[C@@H]1CN([C@@H](C)CO)C(=O)c2cc(NC(=O)Nc3ccc(C(F)(F)F)cc3)ccc2O[C@@H]1CN(C)Cc1ccncc1` it is “inactive”; for `C[C@@H]1CCCCO[C@H](CN(C)Cc2ccccc2)[C@H](C)CN([C@H](C)CO)C(=O)c2cc(NC(=O)Nc3ccccc3)ccc2O1` it is “inactive”.
